Screening data (PubChem BioAssay)
Many of the other results were omitted from the sample, so hits are more common in it than they were.
Shiga toxin inh: A qHTS for Small Molecule Inhibitors of Shiga Toxin | Vero cells, Shiga toxin protein synthesis inhibition reporter | inhibition, % at 38.7 µM | 290,000 tested, 9.2% active | AID 2315, 2010; in the data active means inhibition mostly above about 28%, no sharp cut-off; inactive means mostly below about 43%; further: 0% is about no effect
Sm TGR block: qHTS Assay for the Inhibitors of Schistosoma Mansoni Peroxiredoxins | Schistosoma mansoni thioredoxin glutathione reductase (TGR), Q962Y6 | purified TGR, DTNB reduction, TNB absorbance 405 nm | Potency, µM (highest dose often 114 µM), without a hit: at the top dose activity change, negative = inhibition, actives largely listed as inhibitors | 360,000 tested, 3% active | AID 485364, 2010; further: potency means the concentration at half of the fitted maximal effect; on the % scale 0 is the no-effect control and ±100 the full control effect; nearly all actives have a fitted effect of over 60% in size
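TGR 20 nM + NADPH 100 uM (dispensed conc.), cpd preinc 15 min RT; start with NADPH (500 uM addition) then DTNB (15 mM addition). Kinetic TNB absorbance, 405 nm filter. Four-parameter Hill fit across titration.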
Cycloheximide cs: Cycloheximide Counterscreen for Small Molecule Inhibitors of Shiga Toxin; 300,000 tested, 12% active; cell reporter, cycloheximide protein synthesis inhibition counterscreen; max response, %; in the data active means max response mostly above about 13%, no sharp cut-off; inactive means mostly below about 14%; further: read at 38.3 µM for the half of the compounds with a filed dose; 0% is about no effect
TbPYK inhibitor: qHTS of Trypanosoma Brucei Inhibitors. pyruvate kinase (Trypanosoma brucei), Q57TT1. TbPYK enzyme, Kinase-Glo Plus ATP luminescence, 45 min. Potency, µM (doses to about 76.8 µM), without a hit: top-dose activity, negative = inhibition, most hits filed as inhibitors. 410,000 tested, 0.12% active; further: potency means the concentration at half of the fitted maximal effect; on the % scale 0 is the no-effect control and ±100 the full control effect; nearly all actives have a fitted effect of over 50% in size
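Quantitative HTS: titrated library compounds versus trypanosomal pyruvate kinase in TEA buffer (pH 7.2) containing KCl, MgCl2, BSA and Tween-20. Reactions were initiated with ADP, 130 uM final. Kinase-Glo Plus luminescence was read after 45 min at RT.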
Giardia FBPA inh: qHTS Assay for Inhibitors of Fructose-1,6-bisphosphate Aldolase from Giardia Lamblia; A8B2U2; purified Giardia FBPA; Potency, µM (series often up to 59.6 µM), for the others: top-dose activity, negative = inhibition, most hits filed as inhibitors; 290,000 tested, 0.71% active; AID 2451, 2010; further: potency means the concentration at half of the fitted maximal effect; on the % scale 0 is the no-effect control and ±100 the full control effect; nearly all actives have a fitted effect of over 55% in size
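Giardia FBPA (40 nM reagent) was preincubated 10 min at RT with compound (up to 57.5 uM final), then substrate plus GAPDH/TPI/NAD/arsenate coupling system with diaphorase/resazurin was added; resorufin fluorescence (525/598 nm) was read after 20 min.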
LmPK inhibitor: qHTS Assay for Inhibitors of Leishmania Mexicana Pyruvate Kinase (LmPK); Q27686; purified LmPK, Kinase-Glo ATP luminescence, 1 h; Potency, µM (titrated, usually from 57.5 µM), for inactives: top-dose activity change, negative = inhibition, hits mostly inhibitors; 290,000 tested, 0.37% active; AID 1721, 2009; further: potency means the concentration at half of the fitted maximal effect; on the % scale 0 is the no-effect control and ±100 the full control effect
Target sequence (Q27686 whole entry, looked up): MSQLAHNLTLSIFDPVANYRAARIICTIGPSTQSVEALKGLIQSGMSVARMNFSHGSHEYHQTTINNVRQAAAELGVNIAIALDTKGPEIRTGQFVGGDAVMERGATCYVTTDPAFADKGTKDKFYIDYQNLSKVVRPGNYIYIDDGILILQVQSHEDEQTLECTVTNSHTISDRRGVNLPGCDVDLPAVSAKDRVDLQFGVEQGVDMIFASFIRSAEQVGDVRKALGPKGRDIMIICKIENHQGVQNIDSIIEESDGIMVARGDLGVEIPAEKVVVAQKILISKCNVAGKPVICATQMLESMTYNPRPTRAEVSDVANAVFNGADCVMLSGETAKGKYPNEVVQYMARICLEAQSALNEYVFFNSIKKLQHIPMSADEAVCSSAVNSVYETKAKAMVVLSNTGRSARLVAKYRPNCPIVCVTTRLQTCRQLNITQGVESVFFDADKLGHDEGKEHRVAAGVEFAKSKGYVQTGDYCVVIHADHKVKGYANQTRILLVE
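Purified LmPK (0.1 nM) with 0.5 mM PEP and 0.1 mM ADP in imidazole buffer pH 7.2 with MgCl2/KCl, 1 h at room temperature. ATP formed was read by luciferase luminescence and normalized to no-enzyme and uninhibited controls.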
Starred values were filed as active, the others as inactive; ? = inconclusive; nt = no result shown; [ ] = remark or other dose. Unless noted, the call rests on the fitted dose curve; in most records, active means well fitted curve in the direction sought with a large enough effect; inconclusive means small, poorly fitted or top-dose-only effect, or another doubt; inactive means no such curve, though single readings can be large; an effect the other way counts as inactive or inconclusive.

SMILES	Shiga toxin inh	Sm TGR block	Cycloheximide cs	TbPYK inhibitor	Giardia FBPA inh	LmPK inhibitor
Cc1cc(CNC(=O)Cc2c(F)cccc2Cl)nn1C	34.1*	-8.4%	18.4*	13.1%	-0.7%	-1.1%
COc1ccc(C(=O)NCc2ccc(-c3nc4ccccc4s3)cc2)cc1	43.8	13.6%	44.3*	3.3%	nt	-0.1%
COc1cc(/C=C2/C(=N)N3C(=NC2=O)SN=C3S(C)(=O)=O)ccc1OS(=O)(=O)c1ccccc1	44.5*	-16.6%	7.7	nt	nt	2.4%
C/C(=N\Nc1ccc([N+](=O)[O-])cc1)c1ccc(N2CCOCC2)cc1	-11.7	0.1%	-3.0	-7.9%	0.3%	-12.0%
CCOC(=O)c1sc(NC(=O)c2ccc3ncsc3c2)nc1C	72.5*	3.5%	25.1*	-0.9%	4.7%	2.2%
CN1CCN(C(=O)/C=C\c2ccc(Cl)cc2)CC1	1.6	-2.9%	-1.4	-11.1%	0.8%	2.7%
O=C(CSc1nnc(COc2ccccc2)o1)N1CCCCC1	-4.2	6.9%	4.4	-1.0%	2.7%	6.9%
CC(C)c1ccc(C(=O)NN2C(=O)C3CCCCC3C2=O)cc1 (stereo not drawn)	96.3*	-6.4%	49.8*	-0.8%	6.1%	8.1%
Fc1cccc(Cc2c(-c3ccccc3)nc3ccc(Br)cn23)c1	nt	nt	nt	-5.7%	nt	nt
Cc1ccc(C(=O)NCCCN2CCOCC2)c(Cl)c1	nt	-7.2%	16.8*	0.4%	4.4%	7.5%
Cc1sc2c(c1C)C(=O)NC(c1ccccc1F)N2 (stereo not drawn)	99.8*	-25.4%	30.7*	-23.3%	-14.3%	-3.2%
COc1cccc(/C=N/NC(=O)c2c(-c3ccccc3)noc2C)c1O	-8.1	2.6%	-0.8	-7.4%	21.0%	2.6%
CC(=O)c1sc(-c2ccc(Cl)cc2)cc1N	35.5*	-0.2%	26.6*	3.4%	3.0%	4.1%
O=C(Nc1nc2ccccc2s1)c1cccn(Cc2ccccc2)c1=O	nt	-0.6%	nt	-1.9%	nt	nt
O=C(O)C(Cc1c[nH]c2ccccc12)N1CCS(=O)(=O)CC1 (stereo not drawn)	-8.8	-21.7%	-2.5	-0.5%	-13.0%	9.1%
O=C(NC(=S)NNC(=O)c1ccccc1O)c1ccco1	-4.2	0.0%	21.4*	?	?	-5.7%
COc1ccc(OC)c(NC(=O)c2c(N3CCCC3=O)c3cc(OC)ccc3n2C)c1	nt	-5.5%	nt	0.7%	nt	nt
O=C(O)Cn1ccc2ccccc21	-5.9	2.8%	-2.3	-1.6%	0.5%	2.9%
CCC(Oc1ccccc1OC)C(=O)Nc1ccc2c(c1)OCCO2 (stereo not drawn)	27.0	9.6%	15.7*	-3.1%	nt	-10.2%
COc1cc2c(cc1OC)CN(CC(=O)Nc1ccc(S(=O)(=O)N3CCCC3)cc1)CC2	-12.5	-6.5%	5.0	2.3%	nt	-4.8%
COc1ccc(CN2C(=O)C(NC(=O)c3ccccc3OC)(C(F)(F)F)N=C2c2ccccc2)cc1 (stereo not drawn)	nt	9.1%	nt	2.5%	nt	nt
Cc1ccc(CCNC(=O)CCSCc2ccccc2F)cc1	nt	-0.2%	nt	-3.0%	nt	nt
C=C(C)C1CC=C(C)/C(=N\NC(=O)CNc2cccc3ccccc23)C1 (stereo not drawn)	-6.9	-8.2%	0.6	3.3%	-19.6%	-3.2%
O=[N+]([O-])c1c(NCc2ccco2)ccc2nonc12	26.9	-21.9%	6.1	1.3%	-67.5%	0.8%
O=C(NCCS(=O)(=O)N1CCN(c2cccc(Cl)c2)CC1)C(c1ccccc1)c1ccccc1	nt	7.6%	nt	0.4%	nt	nt
Cc1nnsc1C(=O)Oc1ccccc1Cl	nt	44.7µM*	nt	-5.3%	nt	nt
CCOC(=O)CC(=O)CSc1ncc(C(=O)OCC)c(N)n1	15.5	?	2.0	-1.8%	-2.0%	3.1%
COc1ccc(CCNC(=O)c2ccc3c(c2)nc2n3CCOC2)cc1OC	nt	4.8%	nt	-1.1%	nt	nt
Cc1cccc(NC(=O)c2ccc(C(=O)Nc3cccc(C)c3)nc2)c1	64.0*	-0.9%	23.0	-11.2%	-9.4%	-3.4%
O=C(CSc1ncn(-c2ccccc2)n1)c1cccs1	88.4*	-1.4%	63.5*	-22.8%	-13.4%	-0.8%
